# According to PMC7862700, “An all-to-all approach to the identification of sequence-specific readers for epigenetic DNA modifications on cytosine”:
# Columns and labels:
# Experiment in all cases: DAPPL (digital affinity profiling via proximity ligation, sequencing); 10 mM Tris-HCl pH 7.5, 50 mM NaCl, 1 mM DTT, 4% glycerol, room temperature, 30 min; GST-TFs on glutathione beads, 16-mer random dsDNA library, 0.1% formaldehyde crosslink after washing; high values mean tight binding
# FEV = target: T1, FEV (Homo sapiens, UniProt Q99581 1-238); settings: protein: recombinant; tags: N-terminal GST; dsDNA, one strand shown
# T1 sequence: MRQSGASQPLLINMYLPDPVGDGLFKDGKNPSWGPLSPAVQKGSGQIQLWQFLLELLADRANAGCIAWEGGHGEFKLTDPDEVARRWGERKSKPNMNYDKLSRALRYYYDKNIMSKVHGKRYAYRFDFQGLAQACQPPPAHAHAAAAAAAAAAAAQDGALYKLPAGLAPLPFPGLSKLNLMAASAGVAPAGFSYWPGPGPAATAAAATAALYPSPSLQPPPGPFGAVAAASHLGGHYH
# Outline: (§1)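 Binding signal is given per hexamer as its read frequency for a factor divided by its frequency in the tag-only sample. GST-fused human transcription factors were expressed in yeast, captured on glutathione beads, barcoded with DNA and pooled with that sample, then incubated with 200 nmole of a 16-mer random double-stranded DNA library in Tris/NaCl/DTT/glycerol buffer for 30 min at room temperature. The pools were then washed, crosslinked, proximity-ligated, amplified by PCR and sequenced on an Illumina NextSeq500.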
# ETV5 = ETV5 (Homo sapiens, UniProt P41161 1-510); settings: protein: recombinant; tags: N-terminal GST; dsDNA, one strand shown
# Outline: as §1
# HSF1 = HSF1 (Homo sapiens, UniProt Q00613 1-529); settings: protein: recombinant; tags: N-terminal GST; chain copies: 3; dsDNA, one strand shown
# Outline: as §1
# SPIC = target: T2, SPIC (Homo sapiens, UniProt Q8N5J4 1-248); settings: protein: recombinant; tags: N-terminal GST; dsDNA, one strand shown
# T2 sequence: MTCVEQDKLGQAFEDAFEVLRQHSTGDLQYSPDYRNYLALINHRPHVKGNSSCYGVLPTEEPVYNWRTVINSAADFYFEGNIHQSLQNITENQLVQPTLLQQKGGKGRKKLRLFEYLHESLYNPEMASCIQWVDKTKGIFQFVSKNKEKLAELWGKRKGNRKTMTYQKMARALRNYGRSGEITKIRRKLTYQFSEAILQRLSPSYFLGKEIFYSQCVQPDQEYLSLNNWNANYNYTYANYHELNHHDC
# Outline: as §1
# ELF4 = ELF4 (Homo sapiens, UniProt Q99607 1-663); settings: protein: recombinant; tags: N-terminal GST; dsDNA, one strand shown
# Outline: as §1
# ELK4 = target: T3, ELK4 (Homo sapiens, UniProt P28324-2 1-405); settings: protein: recombinant; tags: N-terminal GST; dsDNA, one strand shown
# T3 sequence: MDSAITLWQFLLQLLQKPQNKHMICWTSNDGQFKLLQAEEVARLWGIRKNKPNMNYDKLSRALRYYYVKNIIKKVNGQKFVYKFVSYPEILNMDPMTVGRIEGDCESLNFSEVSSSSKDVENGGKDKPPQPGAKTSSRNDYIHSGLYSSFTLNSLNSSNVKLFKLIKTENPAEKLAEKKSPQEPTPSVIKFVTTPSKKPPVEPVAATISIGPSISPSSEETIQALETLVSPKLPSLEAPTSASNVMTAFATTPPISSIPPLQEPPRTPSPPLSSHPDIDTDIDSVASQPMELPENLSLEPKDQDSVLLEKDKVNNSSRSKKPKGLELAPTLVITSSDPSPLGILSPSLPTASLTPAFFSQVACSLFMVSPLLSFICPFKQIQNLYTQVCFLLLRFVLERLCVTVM
# Outline: as §1
# ETV2 = target: T4, ETV2 (Homo sapiens, UniProt O00321 1-342); settings: protein: recombinant; tags: N-terminal GST; dsDNA, one strand shown
# T4 sequence: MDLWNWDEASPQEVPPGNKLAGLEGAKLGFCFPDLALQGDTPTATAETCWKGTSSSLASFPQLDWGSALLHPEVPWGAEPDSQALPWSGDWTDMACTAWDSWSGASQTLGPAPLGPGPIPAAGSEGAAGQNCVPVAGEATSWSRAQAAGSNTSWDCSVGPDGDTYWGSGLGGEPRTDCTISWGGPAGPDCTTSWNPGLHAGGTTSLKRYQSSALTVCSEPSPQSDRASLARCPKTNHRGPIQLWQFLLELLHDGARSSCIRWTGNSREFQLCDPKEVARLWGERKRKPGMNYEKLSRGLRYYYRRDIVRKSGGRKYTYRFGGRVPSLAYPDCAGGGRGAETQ
# Outline: as §1
# ELF3 = target: T5, ELF3 (Homo sapiens, UniProt P78545 1-371); settings: protein: recombinant; tags: N-terminal GST; dsDNA, one strand shown
# T5 sequence: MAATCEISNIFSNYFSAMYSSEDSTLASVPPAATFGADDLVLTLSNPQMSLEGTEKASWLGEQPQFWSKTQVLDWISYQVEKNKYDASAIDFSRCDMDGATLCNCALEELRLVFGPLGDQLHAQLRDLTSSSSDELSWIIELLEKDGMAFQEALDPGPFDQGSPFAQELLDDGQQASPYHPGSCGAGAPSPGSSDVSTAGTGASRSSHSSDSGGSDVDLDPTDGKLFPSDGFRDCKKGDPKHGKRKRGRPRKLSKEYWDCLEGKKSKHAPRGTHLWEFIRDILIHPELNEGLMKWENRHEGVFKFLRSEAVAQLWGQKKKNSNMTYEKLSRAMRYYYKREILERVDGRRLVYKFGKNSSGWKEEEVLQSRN
# Outline: as §1
# CRX = CRX (Homo sapiens, UniProt O43186 1-299); settings: protein: recombinant; tags: N-terminal GST; dsDNA, one strand shown
# Outline: as §1
# ETV1 = ETV1 (Homo sapiens, UniProt P50549 1-477); settings: protein: recombinant; tags: N-terminal GST; dsDNA, one strand shown
# Outline: as §1
# ERF = target: T6, ERF (Homo sapiens, UniProt P50548 1-548); settings: protein: recombinant; tags: N-terminal GST; dsDNA, one strand shown
# T6 sequence: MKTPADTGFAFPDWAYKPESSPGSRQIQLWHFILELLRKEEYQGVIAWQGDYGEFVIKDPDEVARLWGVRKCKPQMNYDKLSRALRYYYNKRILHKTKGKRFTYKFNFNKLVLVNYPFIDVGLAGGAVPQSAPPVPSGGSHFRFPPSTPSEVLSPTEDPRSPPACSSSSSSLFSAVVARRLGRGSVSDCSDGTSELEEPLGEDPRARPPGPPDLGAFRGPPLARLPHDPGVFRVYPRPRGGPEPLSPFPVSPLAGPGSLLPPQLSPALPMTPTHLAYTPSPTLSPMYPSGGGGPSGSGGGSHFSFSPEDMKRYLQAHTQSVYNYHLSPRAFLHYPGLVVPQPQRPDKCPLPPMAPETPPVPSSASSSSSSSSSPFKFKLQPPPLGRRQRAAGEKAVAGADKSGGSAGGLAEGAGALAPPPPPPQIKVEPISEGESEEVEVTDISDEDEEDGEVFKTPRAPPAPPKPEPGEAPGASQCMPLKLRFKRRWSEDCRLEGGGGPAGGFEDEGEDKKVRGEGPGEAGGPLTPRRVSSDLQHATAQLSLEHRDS
# Outline: as §1
# ETV3L = target: T7, ETV3L (Homo sapiens, UniProt Q6ZN32 1-361); settings: protein: recombinant; tags: N-terminal GST; dsDNA, one strand shown
# T7 sequence: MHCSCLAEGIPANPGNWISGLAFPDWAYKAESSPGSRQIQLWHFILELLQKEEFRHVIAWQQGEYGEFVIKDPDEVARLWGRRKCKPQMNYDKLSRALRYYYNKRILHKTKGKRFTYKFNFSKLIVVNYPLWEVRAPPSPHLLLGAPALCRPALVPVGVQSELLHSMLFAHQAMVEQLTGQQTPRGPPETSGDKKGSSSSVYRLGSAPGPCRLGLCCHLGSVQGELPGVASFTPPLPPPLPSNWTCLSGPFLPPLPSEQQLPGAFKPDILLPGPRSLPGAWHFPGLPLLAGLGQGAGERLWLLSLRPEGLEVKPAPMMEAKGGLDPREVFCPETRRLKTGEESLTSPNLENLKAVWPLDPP
# Outline: as §1
# ETS2 = target: T8, ETS2 (Homo sapiens, UniProt P15036 1-469); settings: protein: recombinant; tags: N-terminal GST; dsDNA, one strand shown
# T8 sequence: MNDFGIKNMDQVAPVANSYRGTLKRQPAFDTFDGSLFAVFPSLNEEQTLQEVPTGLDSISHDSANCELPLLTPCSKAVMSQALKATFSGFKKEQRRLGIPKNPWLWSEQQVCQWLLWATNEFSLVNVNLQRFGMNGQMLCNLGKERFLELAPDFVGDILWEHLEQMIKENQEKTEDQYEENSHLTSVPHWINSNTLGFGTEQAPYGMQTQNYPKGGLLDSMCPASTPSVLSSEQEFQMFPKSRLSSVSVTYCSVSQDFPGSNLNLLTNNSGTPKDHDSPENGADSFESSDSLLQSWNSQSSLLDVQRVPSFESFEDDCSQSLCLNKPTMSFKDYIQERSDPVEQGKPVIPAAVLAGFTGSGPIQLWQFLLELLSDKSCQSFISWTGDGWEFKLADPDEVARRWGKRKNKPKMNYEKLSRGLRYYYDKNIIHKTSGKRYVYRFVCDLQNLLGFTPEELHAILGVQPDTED
# Outline: as §1
# SPDEF = target: T9, SPDEF (Homo sapiens, UniProt O95238 1-335); settings: protein: recombinant; tags: N-terminal GST; dsDNA, one strand shown
# T9 sequence: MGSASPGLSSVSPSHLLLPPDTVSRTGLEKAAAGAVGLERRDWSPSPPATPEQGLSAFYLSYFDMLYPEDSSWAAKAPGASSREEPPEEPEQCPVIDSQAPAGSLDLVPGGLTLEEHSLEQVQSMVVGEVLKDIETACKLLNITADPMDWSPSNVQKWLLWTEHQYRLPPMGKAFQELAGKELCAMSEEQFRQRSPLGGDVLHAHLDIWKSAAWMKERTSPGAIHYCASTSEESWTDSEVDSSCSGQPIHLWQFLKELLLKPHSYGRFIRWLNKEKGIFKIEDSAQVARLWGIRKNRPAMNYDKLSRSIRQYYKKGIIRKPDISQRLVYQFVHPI
# Outline: as §1
# ETV7 = target: T10, ETV7 (Homo sapiens, UniProt Q9Y603 1-341); settings: protein: recombinant; tags: N-terminal GST; dsDNA, one strand shown
# T10 sequence: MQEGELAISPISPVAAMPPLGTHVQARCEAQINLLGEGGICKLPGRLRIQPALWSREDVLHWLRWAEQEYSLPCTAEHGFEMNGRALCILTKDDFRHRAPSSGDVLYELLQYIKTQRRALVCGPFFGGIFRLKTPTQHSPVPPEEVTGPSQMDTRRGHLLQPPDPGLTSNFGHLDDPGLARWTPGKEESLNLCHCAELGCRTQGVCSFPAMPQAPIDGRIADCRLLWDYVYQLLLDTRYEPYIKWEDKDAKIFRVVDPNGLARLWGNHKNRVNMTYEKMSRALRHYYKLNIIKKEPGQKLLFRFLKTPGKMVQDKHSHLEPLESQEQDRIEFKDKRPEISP
# Outline: as §1
# ELF5 = target: T11, ELF5 (Homo sapiens, UniProt Q9UKW6-2 1-255); settings: protein: recombinant; tags: N-terminal GST; dsDNA, one strand shown
# T11 sequence: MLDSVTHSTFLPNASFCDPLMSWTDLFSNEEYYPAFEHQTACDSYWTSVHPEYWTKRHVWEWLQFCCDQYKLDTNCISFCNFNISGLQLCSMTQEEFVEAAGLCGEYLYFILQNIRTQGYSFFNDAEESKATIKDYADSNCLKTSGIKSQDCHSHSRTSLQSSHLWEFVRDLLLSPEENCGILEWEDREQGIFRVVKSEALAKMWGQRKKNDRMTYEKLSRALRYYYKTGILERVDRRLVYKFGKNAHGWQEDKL
# Outline: as §1
# ETV3 = target: T12, ETV3 (Homo sapiens, UniProt P41162-2 1-143); settings: protein: recombinant; tags: N-terminal GST; dsDNA, one strand shown
# T12 sequence: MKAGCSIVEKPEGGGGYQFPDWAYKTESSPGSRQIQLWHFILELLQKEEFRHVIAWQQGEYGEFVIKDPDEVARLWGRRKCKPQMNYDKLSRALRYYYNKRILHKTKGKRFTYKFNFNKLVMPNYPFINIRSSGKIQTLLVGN
# Outline: as §1
# ETV6 = ETV6 (Homo sapiens, UniProt P41212 1-452); settings: protein: recombinant; tags: N-terminal GST; dsDNA, one strand shown
# Outline: as §1
# Sequence of ETV6 (P41212 whole entry): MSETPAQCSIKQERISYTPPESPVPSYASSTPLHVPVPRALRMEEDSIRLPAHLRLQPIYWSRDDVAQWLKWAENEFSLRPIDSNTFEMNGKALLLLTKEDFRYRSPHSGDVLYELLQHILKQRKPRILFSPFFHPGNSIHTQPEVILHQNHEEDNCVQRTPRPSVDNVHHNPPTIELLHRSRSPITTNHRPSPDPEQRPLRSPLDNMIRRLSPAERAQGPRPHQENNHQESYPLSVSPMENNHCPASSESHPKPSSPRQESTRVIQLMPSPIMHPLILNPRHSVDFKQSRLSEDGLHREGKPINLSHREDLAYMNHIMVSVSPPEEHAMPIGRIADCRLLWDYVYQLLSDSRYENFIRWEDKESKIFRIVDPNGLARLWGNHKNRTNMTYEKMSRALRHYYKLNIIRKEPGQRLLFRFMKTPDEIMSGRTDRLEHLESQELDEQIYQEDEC
# Sequence of HSF1 (Q00613 whole entry): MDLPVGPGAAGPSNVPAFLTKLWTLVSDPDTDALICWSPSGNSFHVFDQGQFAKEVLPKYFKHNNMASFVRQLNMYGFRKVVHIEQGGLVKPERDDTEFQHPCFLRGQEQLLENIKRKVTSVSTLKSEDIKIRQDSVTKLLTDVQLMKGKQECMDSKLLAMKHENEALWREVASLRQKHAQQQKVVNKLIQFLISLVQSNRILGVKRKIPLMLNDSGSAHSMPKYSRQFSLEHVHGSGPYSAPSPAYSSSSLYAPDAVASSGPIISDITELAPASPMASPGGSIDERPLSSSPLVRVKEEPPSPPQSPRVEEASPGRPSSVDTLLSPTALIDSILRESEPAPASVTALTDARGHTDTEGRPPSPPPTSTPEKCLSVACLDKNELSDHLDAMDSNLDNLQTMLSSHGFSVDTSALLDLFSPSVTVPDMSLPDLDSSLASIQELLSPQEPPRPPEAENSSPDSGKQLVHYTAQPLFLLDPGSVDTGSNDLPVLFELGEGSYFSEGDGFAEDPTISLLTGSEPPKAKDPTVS
# Sequence of CRX (O43186 whole entry): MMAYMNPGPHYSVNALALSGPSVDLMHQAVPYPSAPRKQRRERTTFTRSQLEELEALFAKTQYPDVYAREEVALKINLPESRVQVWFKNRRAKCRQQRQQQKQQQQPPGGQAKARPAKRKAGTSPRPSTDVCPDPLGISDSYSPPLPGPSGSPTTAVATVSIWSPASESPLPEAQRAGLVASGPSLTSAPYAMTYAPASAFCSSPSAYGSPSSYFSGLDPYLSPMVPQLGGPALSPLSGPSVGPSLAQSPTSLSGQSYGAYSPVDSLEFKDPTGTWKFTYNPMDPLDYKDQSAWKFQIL
# Sequence of ETV1 (P50549 whole entry): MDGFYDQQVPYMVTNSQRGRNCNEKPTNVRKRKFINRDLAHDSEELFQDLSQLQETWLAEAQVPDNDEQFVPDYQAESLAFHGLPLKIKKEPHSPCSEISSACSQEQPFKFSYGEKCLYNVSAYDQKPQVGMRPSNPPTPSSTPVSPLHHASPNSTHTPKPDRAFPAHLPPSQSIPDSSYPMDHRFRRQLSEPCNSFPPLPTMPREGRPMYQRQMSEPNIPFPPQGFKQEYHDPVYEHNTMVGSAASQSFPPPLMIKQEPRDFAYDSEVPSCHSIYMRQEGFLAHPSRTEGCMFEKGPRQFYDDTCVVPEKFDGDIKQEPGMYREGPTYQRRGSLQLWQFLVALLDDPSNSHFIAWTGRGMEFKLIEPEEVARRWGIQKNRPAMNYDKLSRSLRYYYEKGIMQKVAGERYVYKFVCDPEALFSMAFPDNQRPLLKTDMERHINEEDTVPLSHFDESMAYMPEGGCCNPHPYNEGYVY
# Sequence of ETV5 (P41161 whole entry): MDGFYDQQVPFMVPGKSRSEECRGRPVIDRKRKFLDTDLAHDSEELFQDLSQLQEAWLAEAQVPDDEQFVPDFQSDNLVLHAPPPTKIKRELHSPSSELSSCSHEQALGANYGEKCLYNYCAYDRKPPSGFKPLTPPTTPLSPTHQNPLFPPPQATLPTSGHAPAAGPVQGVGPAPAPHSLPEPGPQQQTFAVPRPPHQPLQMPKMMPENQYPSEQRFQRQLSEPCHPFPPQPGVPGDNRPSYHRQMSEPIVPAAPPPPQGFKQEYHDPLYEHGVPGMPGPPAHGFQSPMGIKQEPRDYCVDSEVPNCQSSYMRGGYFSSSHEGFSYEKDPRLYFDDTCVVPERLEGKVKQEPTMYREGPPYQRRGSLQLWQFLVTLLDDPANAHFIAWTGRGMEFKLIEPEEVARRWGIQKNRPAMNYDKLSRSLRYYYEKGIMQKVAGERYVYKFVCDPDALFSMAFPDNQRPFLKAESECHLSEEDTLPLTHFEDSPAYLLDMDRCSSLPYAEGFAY
# Sequence of ELF4 (Q99607 whole entry): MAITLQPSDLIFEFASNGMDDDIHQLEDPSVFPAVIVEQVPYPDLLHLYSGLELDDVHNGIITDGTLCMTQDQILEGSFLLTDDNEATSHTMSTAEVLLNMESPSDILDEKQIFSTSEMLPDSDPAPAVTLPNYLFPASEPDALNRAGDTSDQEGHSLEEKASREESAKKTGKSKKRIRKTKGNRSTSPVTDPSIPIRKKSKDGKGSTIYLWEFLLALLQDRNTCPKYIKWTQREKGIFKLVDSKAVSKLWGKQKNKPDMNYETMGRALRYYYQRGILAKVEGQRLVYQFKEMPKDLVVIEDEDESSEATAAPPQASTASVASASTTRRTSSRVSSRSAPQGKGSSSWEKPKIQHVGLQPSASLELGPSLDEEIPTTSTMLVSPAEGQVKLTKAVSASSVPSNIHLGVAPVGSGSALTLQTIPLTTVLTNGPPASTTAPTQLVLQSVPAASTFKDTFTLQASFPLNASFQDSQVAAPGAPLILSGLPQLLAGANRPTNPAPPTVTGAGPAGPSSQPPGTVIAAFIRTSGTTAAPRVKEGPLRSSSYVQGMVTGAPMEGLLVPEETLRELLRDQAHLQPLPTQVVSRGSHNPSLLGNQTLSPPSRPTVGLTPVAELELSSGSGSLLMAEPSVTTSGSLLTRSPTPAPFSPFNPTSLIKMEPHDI
sequence,measurement,setting,value
TTTAGC,binding signal,FEV,"1.11 fold enrichment (6-mer frequency, TF over GST control)"
same,binding signal,ETV5,"1.03 fold enrichment (6-mer frequency, TF over GST control)"
same,binding signal,HSF1,"1.25 fold enrichment (6-mer frequency, TF over GST control)"
same,binding signal,SPIC,"1.07 fold enrichment (6-mer frequency, TF over GST control)"
same,binding signal,ELF4,"1.2 fold enrichment (6-mer frequency, TF over GST control)"
same,binding signal,ELK4,"1.13 fold enrichment (6-mer frequency, TF over GST control)"
same,binding signal,ETV2,"1.13 fold enrichment (6-mer frequency, TF over GST control)"
same,binding signal,ELF3,"1.08 fold enrichment (6-mer frequency, TF over GST control)"
same,binding signal,CRX,"1.64 fold enrichment (6-mer frequency, TF over GST control)"
same,binding signal,ETV1,"1.18 fold enrichment (6-mer frequency, TF over GST control)"
same,binding signal,ERF,"1.19 fold enrichment (6-mer frequency, TF over GST control)"
same,binding signal,ETV3L,"1.21 fold enrichment (6-mer frequency, TF over GST control)"
same,binding signal,ETS2,"1.01 fold enrichment (6-mer frequency, TF over GST control)"
same,binding signal,SPDEF,"1.08 fold enrichment (6-mer frequency, TF over GST control)"
same,binding signal,ETV7,"1.03 fold enrichment (6-mer frequency, TF over GST control)"
same,binding signal,ELF5,"1 fold enrichment (6-mer frequency, TF over GST control)"
same,binding signal,ETV3,"1.13 fold enrichment (6-mer frequency, TF over GST control)"
same,binding signal,ETV6,"1.12 fold enrichment (6-mer frequency, TF over GST control)"
